Reference: the supplement of paper PMC6992640
± gives the standard deviation of the averaged measurements.

How the values were obtained:
Assay in all cases: cell viability (% of vehicle); higher = less cytotoxic
Settings in all cases: 10 µM; 72 h
HCI01 = test system: HCI01 (cells of a triple-negative basal-like breast cancer xenograft)
HCI03 = test system: HCI03 (cells of an ER-positive luminal breast cancer xenograft)
HCI09 = test system: HCI09 (cells of a triple-negative luminal androgen receptor type breast cancer xenograft)
HCI11 = test system: HCI11 (cells of an ER-positive luminal breast cancer xenograft)
HCI13 = test system: HCI13 (cells of an ER-positive luminal breast cancer xenograft)
HCI16 = test system: HCI16 (cells of a triple-negative basal-like breast cancer xenograft)
UCD52 = test system: UCD52 (cells of a triple-negative basal-like breast cancer xenograft)
WHIM2 = test system: WHIM2 (cells of a triple-negative basal-like breast cancer xenograft)
WHIM30 = test system: WHIM30 (cells of a triple-negative basal-like breast cancer xenograft)
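Also: PDX cells carrying CMV promoter-driven luciferase, viability read as total photon flux per second by IVIS imaging following D-luciferin, vehicle control 0.1% DMSO.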

| SMILES | cell viability (HCI01) | cell viability (HCI03) | cell viability (HCI09) | cell viability (HCI11) | cell viability (HCI13) | cell viability (HCI16) | cell viability (UCD52) | cell viability (WHIM2) | cell viability (WHIM30) |
| --- | --- | --- | --- | --- | --- | --- | --- | --- | --- |
| O=C([O-])CCCc1ccccc1.[Na+] [Sodium Phenylbutyrate] | 122 ± 6.5 | 135 | 101 ± 19 | 117 | 124 ± 8.9 | 127 | 103 ± 16 | 103.7 ± 0.73 | 162 ± 27 |
| Nc1ccc(C(=O)[O-])c(O)c1.O.O.[Na+] [Sodium 4-Aminosalicylate] | 138 ± 21 | 157 | 108 ± 20 | 95.3 | 96.8 ± 13 | 143 | 77.7 ± 16 | 87.9 ± 20 | 92.3 ± 1.1 |
| CC1c2cccc(O)c2C(O)=C2C(=O)C3(O)C(O)=C(C(N)=O)C(=O)C(N(C)C)C3C(O)C21.Cl (stereo not given) [Doxycycline hyclate] | 159 ± 22 | 109 | 94.8 ± 12 | 114 | 107 ± 5.1 | 134 | 111 ± 3.3 | 90.9 ± 9.3 | 173 ± 22 |
| C=C[C@]1(C)C[C@@H](OC(=O)CSC2C[C@H]3CC[C@@H](C2)N3C)[C@]2(C)[C@H](C)CC[C@]3(CCC(=O)[C@H]32)[C@@H](C)[C@@H]1O (stereo not given in full) [Retapamulin] | 73.5 ± 21 | 113 | 83.2 ± 3.2 | 93.3 | 111 ± 10 | 109 | 81.8 ± 4.8 | 80.3 ± 5.3 | 146 ± 15 |
| CN(C)CCc1c[nH]c2ccc(CS(=O)(=O)N3CCCC3)cc12.O=C(O)CC(O)C(=O)O [Almotriptan Malate] | 105 ± 5 | 132 | 103 ± 6 | 86.5 | 84.8 ± 7.8 | 144 | 87.7 ± 4.3 | 90.6 ± 0.17 | 134 ± 8 |
| Cl.Nc1c2c(nc3ccccc13)CCCC2 [Tacrine hydrochloride] | 81.8 ± 14 | 119 | 90.7 ± 4.3 | 97 | 87.7 ± 6.4 | 98.3 | 96.6 ± 4.1 | 76.3 ± 2.9 | 87.06 ± 0.45 |
| CCCNC1CCc2nc(N)sc2C1 (stereo not given) [Pramipexole] | 122 ± 25 | 111 | 113 ± 5.7 | 110 | 163 ± 2.5 | 151 | 114 ± 20 | 101.5 ± 0.41 | 100 ± 12 |
| CC(C)OC(=O)OCOP(=O)(COC(C)Cn1cnc2c(N)ncnc21)OCOC(=O)OC(C)C.O=C(O)C=CC(=O)O (stereo not given) [Tenofovir Disoproxil Fumarate] | 106 ± 2.7 | 130 | 94.5 ± 7.6 | 97 | 51.9 ± 9.2 | 105 | 106 ± 12 | 118 ± 28 | 136 ± 10 |
| COc1cc2c(cc1OC)CN(CCc1ccc(NC(=O)c3cccc4c(=O)c5cccc(OC)c5[nH]c34)cc1)CC2 [Elacridar] | 111.7 ± 0.54 | 71.7 | 71.7 ± 33 | 101 | 113 ± 35 | 97.7 | 63.7 ± 5.6 | 48.2 ± 22 | 89.9 ± 0.9 |
| CSc1nc2cc(Oc3cccc(Cl)c3Cl)c(Cl)cc2[nH]1 [Triclabendazole] | 99.7 ± 4.9 | 108 | 83 ± 23 | 97.1 | 47.9 ± 7.4 | 127 | 89.2 ± 6.4 | 124 ± 34 | 134 ± 14 |
